In PubChem BioAssay (NCATS):
Results filed as inconclusive are left out. The source made the active and inactive calls. The call rests on the fitted dose curve; in most records, active means well fitted curve in the direction sought with a large enough effect; inconclusive means small, poorly fitted or top-dose-only effect, or another doubt; inactive means no such curve, though single readings can be large; an effect the other way counts as inactive or inconclusive.

Assays:
[1] = qHTS Screen of the MIPE 4.0 Collection Against Ewings Sarcoma (RDES) (AID 1259252); further: nearly all actives have a fitted effect of over 35% in size; further: potency means the concentration at half of the fitted maximal effect
Method in brief: (§1)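 Cells plated in serum-containing RPMI (5% FBS) and treated with compound dilutions for 48 h. Readout luminescent viability; normalization relied on vehicle (no inhibition) and media-only columns (full inhibition).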

[2] = qHTS Screen of the MIPE 4.0 Collection Against Ewings Sarcoma (EW8) (AID 1259255); further: nearly all actives have a fitted effect of over 35% in size; further: potency means the concentration at half of the fitted maximal effect
Method in brief: as §1

[3] = qHTS Screen of the MIPE 4.0 Collection Against Ewings Sarcoma (TC32) (AID 1259256); further: nearly all actives have a fitted effect of over 45% in size; further: potency means the concentration at half of the fitted maximal effect
Method in brief: as §1

[4] = qHTS Screen of the MIPE 4.0 Collection Against Ewings Sarcoma (TC71) (AID 1259253); further: nearly all actives have a fitted effect of over 40% in size; further: potency means the concentration at half of the fitted maximal effect
Method in brief: as §1

[5] = qHTS assay to identify small molecule inhibitors of chordoma cells - UCH-1 (AID 1259355); further: nearly all actives have a fitted effect of over 55% in size; further: potency means the concentration at half of the fitted maximal effect; series mostly up to about 46 µM
Method in brief: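 Seed 800 cells per well; incubate overnight at 37 C, 5% CO2. Add test compounds (15 concentrations), then the auranofin–topoisomerase-agent combination. Incubate 48hr, add CellTiter-Glo, wait 30min, read luminescence.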

[6] = qHTS assay to identify small molecule inhibitors of chordoma cells - UCH-2 (AID 1259356); further: series mostly up to about 46 µM
[7] = Identifying Small Molecule Inhibitors of Pancreatic Cancer Stem Cells (A2780, Spheroid) (AID 1259357); conditions: Potency: A2780 spheroid viability;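 further: compound exposure lasted 48 h before the ATP luminescence read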
Method in brief: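 Cytotoxicity read by CellTiter-Glo luminescence after 48 h compound exposure at 37C; percent activity scaled between DMSO-treated cells and cell-free wells. Spheroid formats used cells pre-formed 14 days in stem cell media on hydrogel.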

Measured: Potency

Cc1ccc(S(=O)(=O)N[C@@H](Cc2ccccc2)C(=O)CCl)cc1
active: [1] 26.4 µM | [2] 16.6 µM | [3] 14.8 µM

COc1cc2ncnc(Nc3cccc(Cl)c3)c2cc1OC
active: [1] 0.118 µM | [4] 4.18 µM | [3] 16.6 µM

CCCCCCNC(=O)n1cc(F)c(=O)[nH]c1=O
inactive: [5] | [6]
active: [1] 13.2 µM | [4] 8.33 µM | [3] 18.7 µM

CCc1cc(C(N)=S)ccn1
inactive: [1] | [2] | [5] | [6]
active: [4] 20.9 µM

NC(=O)c1cccnc1
inactive: [1] | [4] | [2] | [3] | [6]

CS(=O)(=O)c1ccc([C@@H](O)[C@@H](CO)NC(=O)C(Cl)Cl)cc1
inactive: [5] | [6]
active: [1] 13.2 µM | [4] 16.6 µM | [3] 18.7 µM

COc1cc2c(Nc3ccc(Br)cc3F)ncnc2cc1OCC1CCN(C)CC1
inactive: [7]
active: [1] 16.6 µM | [4] 5.9 µM | [2] 5.26 µM | [5] 5.01 µM

CN(C)CCc1c[nH]c2ccc(CS(=O)(=O)N3CCCC3)cc12
inactive: [1] | [2] | [3] | [5] | [6]

COc1ccccc1OCC(O)COC(N)=O (configuration not stated)
inactive: [1] | [2] | [3] | [5] | [6]

OC(Cn1cncn1)(Cn1cncn1)c1ccc(F)cc1F
inactive: [1] | [2] | [3] | [5] | [6]

CC(C)(C)NC(=O)[C@H]1CC[C@H]2[C@@H]3CC[C@H]4NC(=O)C=C[C@]4(C)[C@H]3CC[C@]12C
inactive: [5] | [6]
active: [1] 1.05 µM | [2] 5.9 µM | [3] 3.72 µM

CN1CCCC(n2nc(Cc3ccc(Cl)cc3)c3ccccc3c2=O)CC1 (configuration not stated)
active: [1] 1.05 µM | [2] 8.33 µM | [3] 3.72 µM
inactive: [5] | [6]

CN(Cc1cc(Br)cc(Br)c1N)C1CCCCC1
inactive: [1] | [2] | [3] | [6]

COc1cc(NCc2ccc3nc(N)nc(N)c3c2C)cc(OC)c1OC
inactive: [6]
active: [1] 3.32 µM | [2] 1.32 µM | [3] 0.833 µM

CC(C)(C#N)c1cc(Cn2cncn2)cc(C(C)(C)C#N)c1
inactive: [1] | [2] | [3] | [5] | [6]

Nc1nc(N)c2nc(CNc3ccc(C(=O)NC(CCC(=O)O)C(=O)O)cc3)cnc2n1 (configuration not stated)
inactive: [5]
active: [1] 0.0166 µM | [3] 0.0332 µM
